Source: PubChem
An excerpt weighted towards active compounds, which were near 2.9% of everything screened.
DRD3 agonist: agonists of human D3 dopamine receptor. P35462. AID 652048. 0.58% of 410,000 active. max activation, %. D3R DiscoveRx beta-arrestin cells, luminescence, 90 min; in the data active means max activation above about 30%; further: 0% is about no effect
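Agonist mode: compounds and dopamine controls were applied to plated cells for 90 min at 37 degrees C after an overnight attachment at 1500 cells/well. Luminescent read-out followed 30 - 60 minutes at room temperature with DiscoveRx detection reagent.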
DRD3 antagonist: blocks the human D3 dopamine receptor | 2.5% of 360,000 active | max response, negative = inhibition, % | D3R cells, DiscoveRx beta-arrestin luminescence, antagonist mode; hits give low values | AID 652054 | P35462; in the data active means max response below about -50%; inconclusive means no clear call, values can overlap the other calls; further: on the % scale 0 is the no-effect control and ±100 the full control effect
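Cells plated overnight at 1500 cells/well, then exposed to library compounds with dopamine controls for 90 minutes at 37 degrees C. DiscoveRx reagent added for 30–60 minutes at room temperature; luminescence read, quantitative HTS format.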
mIDH1 inhibitor: blocks human mutant IDH1 R132H enzyme. O75874. IDH1-R132H enzyme, NADPH consumption, diaphorase/resazurin fluorescence. Potency, µM (titrated, usually from 76.6 µM), for the others: at the top dose activity change, negative = inhibition, hits mostly inhibitors. 0.093% of 390,000 active. AID 602179; further: potency means the concentration at half of the fitted maximal effect; on the % scale 0 is the no-effect control and ±100 the full control effect; nearly all actives have a fitted effect of over 65% in size
Target sequence (O75874 whole entry R132H, stated change not applied): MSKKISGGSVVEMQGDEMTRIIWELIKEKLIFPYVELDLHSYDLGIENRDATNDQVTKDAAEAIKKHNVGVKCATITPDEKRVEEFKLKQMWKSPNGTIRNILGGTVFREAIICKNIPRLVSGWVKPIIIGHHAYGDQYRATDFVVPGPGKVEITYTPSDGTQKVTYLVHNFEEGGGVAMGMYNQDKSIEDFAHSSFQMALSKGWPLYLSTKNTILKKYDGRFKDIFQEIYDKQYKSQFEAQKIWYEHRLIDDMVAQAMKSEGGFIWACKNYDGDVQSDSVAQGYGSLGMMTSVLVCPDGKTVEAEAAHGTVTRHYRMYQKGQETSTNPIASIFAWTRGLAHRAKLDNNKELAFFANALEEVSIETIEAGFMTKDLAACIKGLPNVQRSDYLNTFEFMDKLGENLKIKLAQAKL
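IDH1-R132H (0.5 ug/mL) preincubated 30 min with compound, then NADPH (0.016 mM) and alpha-KG (2 mM) added; 80 min at RT, pH 7.5. Remaining NADPH coupled via diaphorase/resazurin to fluorescence (540/590 nm); concentration-response curves normalized to no-enzyme control.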
Integrin act MD: integrin-mediated muscular dystrophy alleviation activation; alpha7betagal myoblasts, beta-gal FDG fluorescence, 48 h; Potency, µM (titrated, usually from 38.3 µM), for inactives: at the top dose activation, hits mostly activators; 0.064% of 350,000 active;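 further: potency means the concentration at half of the fitted maximal effect; 100% = response of the positive control SU9516; nearly all actives have a fitted effect of over 60% in size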
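Alpha7betagal+/- myoblasts (passage 13) were plated 16-24 hr, then exposed to compounds (1:260 dilution of DMSO stock) for 48 hours at 37C. After MPER lysis, β-galactosidase reporter activity was read as FDG fluorescence (ex 480/em 540) after 30 minutes.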
B2AR arrestin: beta2AR (human) beta-arrestin recruitment activity. 0.02% of 330,000 active. beta-arrestin recruitment to beta2AR, cell-based reporter. Potency, µM (top dose mostly 46.1 µM), inactives show top-dose activation, usual class: activators;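 further: potency means the concentration at half of the fitted maximal effect; 0% = DMSO controls and full agonism = EC100 isoproterenol or metaproterenol; nearly all actives have a fitted effect of over 65% in size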
An asterisk follows results filed as active; ? = inconclusive; · = not tested or not shown. Unless noted, the call rests on the fitted dose curve; in most records, active means well fitted curve in the direction sought with a large enough effect; inconclusive means small, poorly fitted or top-dose-only effect, or another doubt; inactive means no such curve, though single readings can be large; an effect the other way counts as inactive or inconclusive.

SMILES	DRD3 agonist	DRD3 antagonist	mIDH1 inhibitor	Integrin act MD	B2AR arrestin
CNC(=O)c1ccccc1Sc1ccc2c(/C=C/c3ccccn3)n[nH]c2c1	6	·	·	·	·
Cc1ccc(C)c(CS(=O)(=O)c2cn(CC(=O)N(C(C)C)C(C)C)c3ccccc23)c1	-6	·	-9%	·	·
Cc1cccc2c1Sc1ccc(Cl)cc1CC2N1CCNCC1 (configuration not stated)	-17	-53*	11%	-81%	·
O=C1c2cccnc2-c2ncccc21	1	1	6%	-10%	0%
CCCN(CCC)c1ccc(C2N=C(N)Nc3nc4ccccc4n32)cc1 (configuration not stated)	9	·	-22%	·	·
COc1ccc(-c2nc3cc(NC(=O)Cc4ccc(Cl)cc4)ccc3o2)cc1OC	-4	·	9%	·	·
CCc1ccc(-c2cn3c(n2)sc2cc(C(=O)NC4CCCCC4)ccc23)cc1	1	·	10%	·	·
COc1cccc(CNC(=O)c2[nH]c3cc(C)ccc3c2Sc2ccccc2)c1	4	·	-7%	·	·
O=[N+]([O-])c1ccccc1S(=O)(=O)N(CC(O)CN1CCCCC1)c1ccccc1 (configuration not stated)	-23	-18	-4%	19%	0%
CCc1cccc(NC(=O)Cn2c(=O)c(C(F)(F)F)nc3ccccc32)c1	8	·	11%	·	·
O=CCCCC=O	10	·	·	·	·
COc1ccccc1NS(=O)(=O)c1cc([N+](=O)[O-])ccc1N/N=C/c1c[nH]c2ccccc12	-15	-88*	-2%	-59%	-1%
COc1ccccc1NC(=S)NNC(=O)c1cc(C)nn1C	-2	-70*	1%	-5%	0%
Cc1cc(O)c(NC(=S)NC(=O)c2ccc(-c3ccc(Cl)cc3)o2)cc1C	-32	-76*	-2%	-41%	0%
CC(C(=O)NC1CCCC1)N1CCN(Cc2ccccc2)CC1 (configuration not stated)	-21	-3	8%	28%	0%
COc1cc(/C=C/C(=O)O[C@H]2CC[C@]34C[C@]35CC[C@]3(C)[C@@H]([C@H](C)CCC=C(C)C)CC[C@@]3(C)[C@@H]5CC[C@H]4C2(C)C)ccc1O	11	·	·	·	·
Clc1cccc(CSc2nncn3c2cc2sccc23)c1	-10	·	11%	·	·
O=C(NCc1nc2ccccc2[nH]1)c1c(F)cccc1F	-7	·	21%	·	·
COc1ccccc1N1CCN(Cc2c[nH]c3ccccc23)CC1	-24	-80*	12%	-39%	0%
CC1Cc2ccccc2N1S(=O)(=O)c1cccs1 (configuration not stated)	13	-110*	3%	-48%	-1%
Cc1cc(OC(C)C(=O)N2CCC(c3nc4ccccc4o3)CC2)ccc1Cl (configuration not stated)	4	·	7%	·	·
CC(=O)NC(c1cccc(F)c1)c1nc(-c2cnn(C)c2)cs1 (configuration not stated)	-25	-53*	·	·	·
Cc1nn2c(=O)cc(COC(=O)c3ccc(NC(=O)C4CCCCC4)cc3)nc2s1	9	·	12%	·	·
O=c1[nH]c(SCc2c(F)cccc2Cl)nc2c1CCCC2	17	·	·	·	·
NC1=Nc2cccc3cccc1c23	-33	-29	37%	7.9µM*	0%
SMILES	DRD3 agonist	DRD3 antagonist	mIDH1 inhibitor	Integrin act MD	B2AR arrestin
CC(C)(C)c1ccc(CN2N=Nc3ccccc3S2(=O)=O)cc1	3	-93*	16%	-76%	0%
COc1ccc(Cl)cc1C(=O)NNC(=S)NC(=O)c1cc(-c2ccc(Cl)cc2)nc2ccccc12	-5	-61*	11%	13%	0%
COc1ccc(NC(=O)NCCN2CCN(c3cccc(Cl)c3)CC2)cc1	-10	-58*	4%	-16%	0%
O=C(OCCN1CCCCC1)c1c[nH]c2ccccc12	0	-57*	0%	·	0%
O=C(CCN1C(=O)C2C3C=CC(C3)C2C1=O)N1CCN(c2ccccc2Cl)CC1 (configuration not stated)	-9	-80*	2%	-9%	3%
COc1ccc(C[C@@H]2OC3(C=CC(=O)C=C3)O[C@H]2Cc2ccc(OC)cc2)cc1	-13	-118*	-3%	-57%	·
Cc1ccsc1C=C1C(=O)c2ccccc2C1=O	-3	-56*	5%	-3%	0%
COc1cc(O)c(C(CCN2CCN(c3ccccc3)CC2)c2cc(OC)c(OC)c(OC)c2)c(OC)c1 (configuration not stated)	-72	-137*	4%	12%	0%
COc1cccc(N2CCN(C(=O)Cn3ncc4c3-c3ccccc3OC4)CC2)c1	5	·	-10%	·	·
C(=N\NC1=Nc2cccc3cccc1c23)/c1ccccc1	-15	1	31%	-4%	3%
COc1cc2c(cc1OC)C1C/C(=N\O)C(CC(C)C)CN1CC2 (configuration not stated)	-20	-58*	7%	-10%	0%
C=C1CC[C@H](O)CC1=C/C=C1\CCC[C@]2(C)[C@@H]([C@H](C)CC[C@@H](O)C(C)(C)O)CC[C@@H]12	6	·	·	·	·
CCn1c2ccccc2c2cc(CNCCCN3CCOCC3)ccc21	-8	-100*	-2%	-82%	-4%
Cc1ccc(C(c2nnnn2Cc2cccs2)N2CCN(C(=O)c3ccco3)CC2)cc1 (configuration not stated)	-5	-52*	4%	12%	0%
COc1ccccc1C(=O)NCc1nnnn1-c1ccc(C)c(C)c1	-9	·	-13%	·	·
COc1ccc(/C=N/N2CCN(c3ccc(Cl)cc3)CC2)cc1	-2	-2	0%	27%	0%
CCN(Cc1ccccc1)c1cc2c(c3c1ccn3C)C1CCC2C1 (configuration not stated)	-13	-55*	·	·	·
Cc1ccc(CNCCCSc2nc(C)cc(C)n2)cc1	-26	-92*	-8%	-52%	-1%
CC(=O)/C(=N\Nc1ccccc1)Sc1nnc(-c2ccccc2)n1-c1ccccc1	-6	-97*	-5%	-5%	-1%
COc1ccc(-c2nc(C#N)c(N3CCc4ccccc4C3)o2)cc1OC	36*	53	-2%	-21%	0%
CC(C)Cc1ccc(S(=O)(=O)Nc2cc3c(cc2N2CCOCC2)n(C)c(=O)c(=O)n3C)cc1	0	·	-18%	·	·
CC(=O)c1ccc(NC(=O)c2cn(-c3ccccc3)nc2-c2ccncc2)cc1	-6	-1	-7%	-16%	0%
O=C(CN1CCN(c2cccc(C(F)(F)F)c2)CC1)Nc1cccc(C(F)(F)F)c1	-8	?	7%	-14%	0%
O=C(NCc1ccco1)c1cccc2c1C(=O)c1ccc(N3CCC(Cc4ccccc4)CC3)cc1S2(=O)=O	31*	68	8%	-6%	0%
COc1ccc2nc(C)cc(Sc3nc4ccccc4s3)c2c1	5	-22	10%	2%	3%
O=C1Nc2cc(C(=O)NCCCN3CCCC3)ccc2S/C1=C/c1cccc(Cl)c1	-2	-59*	1%	-60%	·
C=CCc1ccccc1OCC(O)CN1CCN(CCN2C(=O)c3cccc4cccc(c34)C2=O)CC1 (configuration not stated)	-34	-4	7%	-49%	-1%
CN(C)c1cc(NC(=O)CNC(C)(C)C)c(O)c2c1C[C@H]1C[C@H]3[C@H](N(C)C)C(=O)C(C(N)=O)=C(O)[C@@]3(O)C(=O)C1=C2O	8	·	·	·	·
Cc1cccc(CCN2CCN=C2Nc2ccccc2)c1	-46	-56*	-7%	-25%	0%
O=C(Oc1ccccc1)c1cccc2cccnc12	-6	-54*	-1%	-31%	9%
